Experimental data reported in PubChem BioAssay AID1159580 (chemical genetic matrix, 2015).
In all, about 5,500 compounds went through this assay and about 2,000 (36%) were called active. Inconclusive results (about 18%) are left out. Cut-off read from the data, not from the text of the source: active = normalized growth mostly below about 0.91 (no sharp cut-off); inconclusive = no clear call, values can overlap the other calls; inactive = mostly above about 0.92. Some of the results follow.

Assay: chemical genetic growth profiling, strain panel (AID 1159580);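 note: tested at 20 µM; growth read once vehicle control cultures reached saturation at 30 °C; 1 = growth at the plate median or of vehicle wells; lower values mean less growth of the strain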
Details: growth OD

Measured: normalized growth

CC[C@H]1OC(=O)[C@H](C)[C@@H](O[C@H]2C[C@@](C)(OC)[C@@H](O)[C@H](C)O2)[C@H](C)[C@@H](O[C@@H]2O[C@H](C)C[C@H](N(C)C)[C@H]2O)[C@](C)(O)C[C@@H](C)[C@@H]2N[C@@H](COCCOC)O[C@H]([C@H]2C)[C@]1(C)O
inactive: S. cerevisiae deletion strains, locus YJR075W, strain HOC1, active compounds read low 1.05 | S. cerevisiae deletion strains, locus YKL009W, strain mrt4, active compounds read low 1.03 | S. cerevisiae deletion strains, locus YKL068W, active compounds read low 1 | S. cerevisiae deletion strains, locus YKL085W, strain MDH1 (second series), active compounds read low 0.976 | S. cerevisiae deletion strains, locus YKL085W, strain MDH1, active compounds read low 0.976 | S. cerevisiae deletion strains, locus YKL160W, strain elf1, active compounds read low 1 | S. cerevisiae deletion strains, locus YKR001C, strain vps1, active compounds read low 1.01 | S. cerevisiae deletion strains, locus YKR026C, strain gcn3, active compounds read low 0.987 | S. cerevisiae deletion strains, locus YKR091W, strain srl3, active compounds read low 0.997 | S. cerevisiae deletion strains, locus YLL001W, strain dnm1, active compounds read low 0.991 | S. cerevisiae deletion strains, locus YLL026W, active compounds read low 0.984 | S. cerevisiae deletion strains, locus YLL041C, strain sdh2, active compounds read low 0.986 | S. cerevisiae deletion strains, locus YLR027C, strain aat2, active compounds read low 0.991 | S. cerevisiae deletion strains, locus YLR039C, strain RIC1, active compounds read low 0.982 | S. cerevisiae deletion strains, locus YLR058C, strain SHM2, active compounds read low 1.02 | S. cerevisiae deletion strains, locus YLR102C, strain apc9, active compounds read low 1.01 | S. cerevisiae deletion strains, locus YLR113W, strain HOG1, active compounds read low 1.04 | S. cerevisiae deletion strains, locus YLR221C, strain rsa3, active compounds read low 0.993 | S. cerevisiae deletion strains, locus YLR258W, strain gsy2, active compounds read low 1 | S. cerevisiae deletion strains, locus YLR262C, strain YPT6 (second series), active compounds read low 0.985 | S. cerevisiae deletion strains, locus YLR262C, strain YPT6, active compounds read low 1.01 | S. cerevisiae deletion strains, locus YLR268W, strain sec22, active compounds read low 0.999 | S. cerevisiae deletion strains, locus YLR320W, strain mms22, active compounds read low 0.991 | S. cerevisiae deletion strains, locus YLR330W, strain CHS5, active compounds read low 1.01 | S. cerevisiae deletion strains, locus YLR342W, strain FKS1 (second series), active compounds read low 1.02 | S. cerevisiae deletion strains, locus YLR342W, strain FKS1, active compounds read low 0.992 | S. cerevisiae deletion strains, locus YLR357W, strain rsc2, active compounds read low 0.958 | S. cerevisiae deletion strains, locus YLR370C, strain arc18, active compounds read low 0.989 | S. cerevisiae deletion strains, locus YLR371W, strain rom2, active compounds read low 1 | S. cerevisiae deletion strains, locus YLR384C, strain iki3, active compounds read low 0.993 | S. cerevisiae deletion strains, locus YLR418C, strain cdc73, active compounds read low 0.996 | S. cerevisiae deletion strains, locus YML016C, strain PPZ1, active compounds read low 1.01 | S. cerevisiae deletion strains, locus YML032C, strain rad52, active compounds read low 0.999 | S. cerevisiae deletion strains, locus YML120C, strain ndi1, active compounds read low 0.997 | S. cerevisiae deletion strains, locus YML124C, strain tub3, active compounds read low 1 | S. cerevisiae deletion strains, locus YMR058W, strain fet3, active compounds read low 0.997 | S. cerevisiae deletion strains, locus YMR078C, strain ctf18, active compounds read low 1.01 | S. cerevisiae deletion strains, locus YMR125W, strain sto1, active compounds read low 0.992 | S. cerevisiae deletion strains, locus YMR129W, active compounds read low 1 | S. cerevisiae deletion strains, locus YMR205C, strain PFK2, active compounds read low 0.969 | S. cerevisiae deletion strains, locus YMR223W, strain ubp8, active compounds read low 1.02 | S. cerevisiae deletion strains, locus YMR231W, strain pep5, active compounds read low 0.993 | S. cerevisiae deletion strains, locus YMR263W, strain SAP30, active compounds read low 1.03 | S. cerevisiae deletion strains, locus YMR307W, strain GAS1, active compounds read low 0.919 | S. cerevisiae deletion strains, locus YNL067W, strain RPL9B, active compounds read low 1.04 | S. cerevisiae deletion strains, locus YNL071W, strain lat1, active compounds read low 0.999 | S. cerevisiae deletion strains, locus YNL128W, strain TEP1, active compounds read low 1.02 | S. cerevisiae deletion strains, locus YNL183C, strain NPR1, active compounds read low 0.96 | S. cerevisiae deletion strains, locus YNL209W, strain ssb2, active compounds read low 0.988 | S. cerevisiae deletion strains, locus YNL233W, strain BNI4, active compounds read low 1.03 | S. cerevisiae deletion strains, locus YNL248C, strain rpa49, active compounds read low 0.975 | S. cerevisiae deletion strains, locus YNL250W, strain rad50, active compounds read low 1.01 | S. cerevisiae deletion strains, locus YNL271C, strain bni1, active compounds read low 1.01 | S. cerevisiae deletion strains, locus YNL298W, strain CLA4, active compounds read low 1 | S. cerevisiae deletion strains, locus YNL307C, strain MCK1, active compounds read low 1 | S. cerevisiae deletion strains, locus YNL322C, strain KRE1 (second series), active compounds read low 0.995 | S. cerevisiae deletion strains, locus YNR049C, strain mso1, active compounds read low 0.989 | S. cerevisiae deletion strains, locus YNR052C, strain pop2, active compounds read low 1.01 | S. cerevisiae deletion strains, locus YOL006C, strain TOP1, active compounds read low 1.09 | S. cerevisiae deletion strains, locus YOL012C, strain htz1 1.56 | S. cerevisiae deletion strains, locus YOL147C, strain pex11, active compounds read low 1 | S. cerevisiae deletion strains, locus YOR001W, strain rrp6, active compounds read low 0.986 | S. cerevisiae deletion strains, locus YOR061W, strain CKA2, active compounds read low 1.02 | S. cerevisiae deletion strains, locus YOR069W, strain VPS5, active compounds read low 1.01 | S. cerevisiae deletion strains, locus YOR070C, strain gyp1, active compounds read low 0.999 | S. cerevisiae deletion strains, locus YOR080W, strain dia2, active compounds read low 0.995 | S. cerevisiae deletion strains, locus YOR083W, strain WHI5, active compounds read low 0.996 | S. cerevisiae deletion strains, locus YOR106W, strain vam3, active compounds read low 0.999 | S. cerevisiae deletion strains, locus YOR136W, strain idh2, active compounds read low 1 | S. cerevisiae deletion strains, locus YOR144C, strain elg1, active compounds read low 1.01 | S. cerevisiae deletion strains, locus YOR184W, strain ser1, active compounds read low 1 | S. cerevisiae deletion strains, locus YOR231W, strain MKK1, active compounds read low 1.02 | S. cerevisiae deletion strains, locus YOR265W, strain rbl2, active compounds read low 0.996 | S. cerevisiae deletion strains, locus YOR270C, strain vph1, active compounds read low 0.978 | S. cerevisiae deletion strains, locus YOR290C, strain snf2, active compounds read low 0.981 | S. cerevisiae deletion strains, locus YOR316C, strain cot1, active compounds read low 1.01 | S. cerevisiae deletion strains, locus YPL051W, strain arl3, active compounds read low 1.01 | S. cerevisiae deletion strains, locus YPL078C, strain atp4, active compounds read low 0.995 | S. cerevisiae deletion strains, locus YPL106C, strain sse1, active compounds read low 0.978 | S. cerevisiae deletion strains, locus YPL240C, strain hsp82, active compounds read low 0.989 | S. cerevisiae deletion strains, locus YPL256C, strain CLN2, active compounds read low 1.01 | S. cerevisiae deletion strains, locus YPR119W, strain clb2, active compounds read low 1.01 | S. cerevisiae deletion strains, locus YPR141C, strain kar3, active compounds read low 1.01 | S. cerevisiae deletion strains, locus YPR163C, strain tif3, active compounds read low 1.02 | S. cerevisiae deletion strains, locus YPR167C, strain met16, active compounds read low 0.996 | S. cerevisiae deletion strains, strain wtn01, active compounds read low 1 | S. cerevisiae strains, strain wild type, active compounds read low 1.02
